The panel holds about 79,000 compounds, 15% with a hit somewhere; the sample as a whole holds those more often. Activity calls are given as the source filed them. Rule as the data show it: active = growth inhibition above about 70%; inactive = the rest.
Assays:
[1] = NCI Yeast Anticancer Drug Screen. Data for the wt1 strain (AID 149);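 also: 0% = growth of vehicle-treated wt1 cultures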; details: S. cerevisiae wt1 strain (SPY 50644) growth inhibition, stronger effect = higher value
Procedure, shortened: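 Yeast wt1 strain exposed to compounds; growth inhibition measured relative to vehicle-treated controls.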

[2] = NCI Yeast Anticancer Drug Screen. Data for the rad50EPP+ strain (AID 151);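 also: 0% = growth of vehicle-treated control cultures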; details: S. cerevisiae rad50 mutant strain, stronger effect = higher value
Procedure, shortened: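 Strain rad50EPP+; compound exposure; % growth inhibition vs vehicle.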

[3] = NCI Yeast Anticancer Drug Screen. Data for the rad50 strain (AID 155);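 also: 0% = growth of vehicle-only cultures of the same strain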; details: S. cerevisiae rad50 strain growth inhibition, stronger effect = higher value
Procedure, shortened: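 Yeast carrying a defined DNA repair defect were exposed to test compounds, and growth was compared with vehicle-treated controls to give percent inhibition.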

[4] = NCI Yeast Anticancer Drug Screen. Data for the mec2-1 strain (AID 157); details: S. cerevisiae mec2-1 strain, stronger effect = higher value
Procedure, shortened: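 Cells of the genetically defined mec2-1 yeast strain are incubated with test compound. Inhibition of growth is calculated against vehicle-treated controls.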

[5] = NCI Yeast Anticancer Drug Screen. Data for the rad14 strain (AID 159);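 also: 0% = growth of vehicle-treated control cultures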; details: S. cerevisiae rad14 strain growth inhibition, stronger effect = higher value
Procedure, shortened: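 Yeast cells carrying a defined DNA-repair defect were exposed to compounds, and growth inhibition was calculated relative to vehicle-treated control cultures.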

[6] = NCI Yeast Anticancer Drug Screen. Data for the sgs1 mgt1 strain (AID 161);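 also: 0% = growth of cultures given vehicle only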; details: S. cerevisiae sgs1 mgt1 strain, stronger effect = higher value
Procedure, shortened: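 Test agents were incubated with a DNA-repair-mutant yeast strain. Growth was then read and compared against vehicle-treated controls.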

[7] = NCI Yeast Anticancer Drug Screen. Data for the CLN2oe strain (AID 163);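 also: 0% = growth of vehicle-only control cultures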; details: S. cerevisiae CLN2oe strain, stronger effect = higher value
Procedure, shortened: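 Strain altered in cell-cycle control, incubated with compound; growth compared to solvent-treated controls.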

[8] = NCI Yeast Anticancer Drug Screen. Data for the cln2 rad14 strain (AID 165);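 also: 0% = growth equal to vehicle treated cultures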; details: S. cerevisiae cln2 rad14 strain, stronger effect = higher value
Procedure, shortened: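 The screen exposed genetically defined yeast (cln2 rad14) to test compounds and scored growth inhibition relative to vehicle-treated controls.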

[9] = NCI Yeast Anticancer Drug Screen. Data for the bub3 strain (AID 167); details: S. cerevisiae bub3 mutant strain, stronger effect = higher value
Procedure, shortened: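 Compounds were applied to a genetically altered yeast strain carrying a cell-cycle control defect. Growth inhibition was scored against vehicle-treated controls.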

[10] = NCI Yeast Anticancer Drug Screen. Data for the wt2 strain (AID 169);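 also: 0% = growth of vehicle-treated yeast cultures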; details: S. cerevisiae wt2 strain growth inhibition, stronger effect = higher value
Procedure, shortened: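 Steps: yeast strain treated with compound; growth recorded; inhibition calculated relative to cultures given vehicle alone.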

[11] = NCI Yeast Anticancer Drug Screen. Data for the mlh1 strain (AID 171);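 also: 0% = growth of vehicle-treated control cultures of the same strain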; details: S. cerevisiae mlh1 strain growth inhibition, stronger effect = higher value
Procedure, shortened: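 Yeast screen: mutant strain plus compound, growth scored against vehicle control wells.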

[12] = NCI Yeast Anticancer Drug Screen. Data for the sgs1 strain (AID 173);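 also: 0% = growth of vehicle-only control cultures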; details: S. cerevisiae sgs1 mutant, stronger effect = higher value
Procedure, shortened: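 Inhibition of yeast growth served as the measure. The mutant strain was treated with each compound, and growth was normalised to cultures receiving vehicle alone.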

[13] = NCI Yeast Anticancer Drug Screen. Data for the mlh1 rad18 strain (AID 175); details: S. cerevisiae mlh1 rad18 strain growth inhibition, stronger effect = higher value
Procedure, shortened: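 Compound-treated yeast growth, normalised to vehicle controls. Strain bears defined DNA repair mutations.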

[14] = NCI Yeast Anticancer Drug Screen. Data for the rad18 strain (AID 177); details: S. cerevisiae rad18 mutant growth inhibition, stronger effect = higher value
Procedure, shortened: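 Inhibition values reflect reduced yeast growth compared with vehicle-treated controls, using a strain engineered with a DNA damage repair defect.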

[15] = at 5.0 µM (retest, dose inferred, filed as 0.5)
[16] = at 50.0 µM (retest, dose inferred, filed as 5.0)

Measured: growth inhibition

OC(CN1CCCCC1)c1cc(Cl)c(Cl)c(Cl)c1 (stereo not drawn)
inactive: [1]; at 1.2 µM 4% | [1]; at 3.7 µM 9% | [1]; at 11.0 µM 6% | [1]; at 33.0 µM 6% | [1]; at 100.0 µM 14% | [2]; at 1.2 µM 3% | [2]; at 3.7 µM 8% | [2]; at 11.0 µM 10% | [2]; at 33.0 µM 7% | [2]; at 100.0 µM 1% | [3]; at 1.2 µM 5% | [3]; at 3.7 µM 13% | [3]; [15] 2% | [3]; at 11.0 µM 11% | [3]; at 33.0 µM 20% | [3]; [16] 41% | [3]; at 50.0 µM 38.4% | [3]; at 100.0 µM 36% | [4]; at 1.2 µM 5% | [4]; at 3.7 µM 11% | [4]; [15] 2% | [4]; at 11.0 µM 15% | [4]; at 33.0 µM 24% | [4]; [16] 49% | [4]; at 50.0 µM 32.2% | [4]; at 100.0 µM 38% | [5]; at 1.2 µM 9% | [5]; at 3.7 µM 25% | [5]; at 11.0 µM 33% | [5]; at 33.0 µM 28% | [5]; at 100.0 µM 39% | [6]; [15] 12% | [6]; [16] 49% | [6]; at 50.0 µM 57.1% | [7]; at 1.2 µM 7% | [7]; at 3.7 µM 8% | [7]; at 11.0 µM 32% | [7]; at 33.0 µM 47% | [7]; at 100.0 µM 57% | [8]; [15] 8% | [8]; [16] 35% | [8]; at 50.0 µM 51.6% | [9]; at 1.2 µM 3% | [9]; at 3.7 µM 9% | [9]; [15] 4% | [9]; at 11.0 µM 25% | [9]; at 33.0 µM 38% | [9]; [16] 38% | [9]; at 100.0 µM 53% | [10]; at 1.2 µM 3% | [10]; at 3.7 µM 8% | [10]; at 11.0 µM 10% | [10]; at 33.0 µM 12% | [10]; at 100.0 µM 15% | [11]; at 1.2 µM 5% | [11]; at 3.7 µM 7% | [11]; at 11.0 µM 17% | [11]; at 33.0 µM 18% | [11]; at 100.0 µM 21% | [12]; at 1.2 µM 6% | [12]; at 3.7 µM 14% | [12]; at 11.0 µM 20% | [12]; at 33.0 µM 27% | [12]; at 100.0 µM 37% | [13]; [15] 14% | [13]; [16] 43% | [13]; at 50.0 µM 50.4% | [14]; at 1.2 µM 5% | [14]; at 3.7 µM 13% | [14]; at 11.0 µM 8% | [14]; at 33.0 µM 14% | [14]; at 100.0 µM 22%
active: [9]; at 50.0 µM 70.8%
